# VACV Venus inh = vaccinia inhibition (Venus reporter) | AID 720580 | Potency, µM (series often up to 36.5 µM), for inactives: at the top dose activity change, negative = inhibition, usual class: inhibitors | actives 0.46% (n = 330,000) | Vaccinia virus Venus reporter expression, fluorescence; calls by dose curve; tested in A549 cells; also: potency is read from the fitted curve at half-maximal effect; nearly all actives have a fitted effect of over 30% in size
# VACV mCherry inh = vaccinia inhibition (mCherry reporter). Vaccinia virus mCherry reporter infection, fluorescence. Potency, µM (highest dose often 36.5 µM), for the others: at the top dose activity change, negative = inhibition, usual class: inhibitors. actives 0.63% (n = 310,000); calls by dose curve; tested in A549 cells; also: potency is read from the fitted curve at half-maximal effect; nearly all actives have a fitted effect of over 35% in size
# HCV inhibitor = inhibitors of hepatitis C virus infection | Huh7.5.1 HCVcc-Cre infection, luciferase reporter, 44 h | Potency, µM (highest dose often 41.8 µM), for inactives: top-dose activity change, negative = inhibition, actives largely listed as inhibitors | actives 3.4% (n = 340,000); active = well fitted inhibition curve with a large enough effect; inconclusive = small, poorly fitted or top-dose-only effect, or another doubt; inactive = no such curve, though single readings can be large or run the other way; also: potency is read from the fitted curve at half-maximal effect
#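 Cells (1,000/well) were plated 4 h before compound, then infected with HCVcc-Cre virus (~0.5 moi). After 44 h further culture, infection was read as luciferase luminescence following a 15 min substrate incubation at room temperature.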
# Marburg entry inh = inhibitors of Marburg virus binding or cell entry | Marburg virus pseudotyped entry inhibition, cell reporter | Potency, µM (titrated, usually from 37.8 µM), inactives show top-dose activity change, negative = inhibition, usual class: inhibitors | actives 1.8% (n = 300,000); calls by dose curve; tested in HEK293 cells; also: potency is read from the fitted curve at half-maximal effect
# Lassa entry inh = blocks Lassa virus binding to or entry into cells; Lassa virus pseudotype entry inhibition, cell reporter; actives 1.2% (n = 300,000); Potency, µM (highest dose often 37.9 µM), for inactives: at the highest dose activity change, negative = inhibition, most hits filed as inhibitors; calls by dose curve; tested in HEK293 cells; also: potency is read from the fitted curve at half-maximal effect; nearly all actives have a fitted effect of over 50% in size
# HCMV inh = blocks human cytomegalovirus replication; HFF cells, HCMV-luciferase reporter, 72 h; active compounds read low; activity change, negative = inhibition, % at 57.5 µM; actives 4.5% (n = 410,000); AID 1259415; in the data active = activity change below about -60%; inconclusive = no clear call, values can overlap the other calls; inactive = above about -39%
#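 Luciferase read-out from HCMV-luciferase-infected HFFs (MOI 1 PFU/cell) 72 h post infection at 37C; compounds added after 16 h cell attachment; activity normalized between buffer-only basal and Salinomycin (10uM) inhibitor controls.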
# Active calls of the source: *; i = inactive; ? = inconclusive; . = no result shown; [ ] = another dose, or the depositor's remark. Compounds with a hit are over-represented: about 7.8% of the library has one in this group of screens. % is scaled to controls: 0 for no effect and ±100 for the full control effect.
SMILES,VACV Venus inh,VACV mCherry inh,HCV inhibitor,Marburg entry inh,Lassa entry inh,HCMV inh
CCOCCCNC(=O)C1CCN(c2cc(C)nc3c(-c4ccc(OC)c(OC)c4)c(C)nn23)CC1,.,.,11µM*,-24%,-12%,-6
CCCc1c(-c2ccccc2F)ncn1CCc1ccccc1OC,-16%,-26%,.,.,.,-95*
CCOC(=O)c1nc(Nc2ccccc2)c2ccccc2n1,.,.,?,4%,1%,-16
Cn1cc(CN2CCCC(C(=O)Nc3ccc(-c4cccc(F)c4)cc3)C2)cn1 (stereo not drawn),.,.,?,.,.,-72*
CCOC(=O)c1c(-c2ccccc2)oc2ccc(OCC)cc12,-17%,?,?,-25%[46.1 µM],-7%,-9
O=C(NCCn1cc(SCc2ccccc2)c2ccccc21)c1ccccc1F,-11%,i,11µM*,?,?,11
Cc1ccc2c(Cl)cc(Cl)c(OCC(=O)Nc3cc(S(=O)(=O)N(C)C)ccc3C)c2n1,-28%,-19%,2.5µM*,4µM*,?,-28
N=c1n(CCO)c2ccccc2n1Cc1ccccc1,?,.,16%,?,3%,?
CCCCc1c(-c2ccccc2Br)ncn1CCc1ccccc1OC,-20%,-14%,.,.,.,-93*
Clc1ccc(-c2ccc(/C=N/Nc3cc(N4CCOCC4)nc(N4CCOCC4)n3)o2)cc1,-12%,.,?,6.3µM*,6%,-34
O=S(=O)(c1ccc(NC(=S)NCCC(c2ccccc2)c2ccccc2)cc1)N1CCOCC1,11µM*,10µM*,?,10µM*,3.5µM*,-99*
CCCNC(=O)OC[C@H]1O[C@H](CCON=Cc2ccc(C(=O)N3[C@H](C(=O)OC)CC[C@H](C)[C@@H]3c3ccc(C)cc3)cc2)C=C[C@H]1Oc1ccc(OC)cc1,.,.,.,-28%[14.2 µM],-24%[14.3 µM],.
COc1ccc2[nH]cc(CCN=C(NC(=O)c3cccc(Cl)c3)Nc3nc(C)cc(C)n3)c2c1,-13%,-28%,.,?,1%[46.1 µM],-18
CNC(=S)NC1CC2CCCC(C1)N2Cc1ccc(C)cc1 (stereo not drawn),.,.,?,4.6µM*,15%,-4
COc1ccc2[nH]c(C)c(CN3CCCCC3)c(=O)c2c1,7%,-2%,5%,-17%,0%,-40
C[n+]1c(/C=C/c2ccc(O)cc2)ccc2ccccc21,5%,i,?,?,17%,-19
O=C1C=C(Nc2cccc3cccnc23)c2ccccc2C1=O,5%,?,?,?,0%[46.1 µM],-75*
C#CCOCCOCCOCCNc1nc(N2CCN(C(=O)CCCCCCCCCCNC(=O)Cn3cc(C[C@@H](C)O)nn3)CC2)nc(N2CCN(C(=O)CCCCCCCCCCNC(=O)[C@@H](CCC(=O)O)n3cc(CCCCCN)nn3)CC2)n1,-15%,?,11%,.,.,20
CC(=O)c1ccc(NS(=O)(=O)c2ccc3[nH]c4c(c3c2)CCCCCC4)cc1,-16%,-28%,.,.,?,-6
COc1cc(OC)cc(-c2oc(=O)c3cc(OC)c(OC)cc3c2C#CCCO)c1,-14%,i,?,.,.,5
O/N=C/c1cn(-c2ccccc2)nc1-c1cccnc1,-14%,i,?,0.79µM*,4%,-14
CN(C(=O)CSc1nncn2c1cc1occc12)c1ccccc1,0%,-6%,.,.,6%[46.1 µM],-98*
COc1ccc(N2CCN(S(=O)(=O)CCNC(=O)c3c(F)cccc3Cl)CC2)cc1,-3%,-11%,.,.,0%[46.1 µM],10
CCN1CCN(c2cc(C)c3cc(NC(=S)N4CC(C)CC(C)C4)ccc3n2)CC1 (stereo not drawn),?,?,?,?,-27%,?
Cc1[nH]c2ccccc2c1N=Nc1ccccc1F,-27%,?,10µM*,?,3%[46.1 µM],-5
CC1(CCc2ccc3c(c2)OCO3)NCCc2c1[nH]c1ccccc21 (stereo not drawn),.,.,11µM*,.,.,-87*
CCC(C(=O)Nc1ccc(C)c(Cl)c1)n1c(=O)c(-c2ccccc2NC(C)=O)nc2ccccc21 (stereo not drawn),-14%,-22%,.,20%[46.1 µM],19%[46.1 µM],-97*

# Screening data as filed in PubChem.
